Test results from PubChem BioAssay (NCATS).
Records with an inconclusive call do not appear. Unmarked numbers belong to inactive results. The source made the active and inactive calls. The call rests on the fitted dose curve; in most records, active means well fitted curve in the direction sought with a large enough effect; inconclusive means small, poorly fitted or top-dose-only effect, or another doubt; inactive means no such curve, though single readings can be large; an effect the other way counts as inactive or inconclusive.

Tested on: not listed separately
Assay: Quantitative high throughput screen for delayed death inhibitors of the malarial parasite plastid, 48 hour incubation (AID 488752); further: nearly all actives have a fitted effect of over 65% in size; further: potency means the concentration at half of the fitted maximal effect; on activity change, negative = inhibition: on the % scale 0 is the no-effect control and ±100 the full control effect
Conditions: Plasmodium falciparum growth; series mostly up to 28.7 µM; activity change, negative = inhibition: at the top concentration
How it was run: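 One-generation (48 h) growth assay: a decrease in luciferase signal from an integrated reporter in P. falciparum-infected red cells (0.1% parasitemia, 2% hematocrit) after compound exposure at 37 C indicates parasite inhibition.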

SMILES	activity change, negative = inhibition	Potency
CC(N=C(NC#N)Nc1ccncc1)C(C)(C)C (stereo unspecified)	33.6%	
Cc1ccc(/C(=C\CN2CCCC2)c2ccccn2)cc1	-9.87%	
CCN(CC)CCOCCOC(=O)C1(c2ccccc2)CCCC1	-15.1%	
Cc1nc2ccccn2c(=O)c1CCN1CCC(C(=O)c2ccc(F)cc2)CC1	-18.2%	
COC(=O)[C@@H](N)Cc1ccc(O)c(O)c1	-0.901%	
COc1ccc([C@@H]2Sc3ccccc3N(CCN(C)C)C(=O)[C@@H]2OC(C)=O)cc1	-3.74%	
Cc1scc2c1N(C(=O)CN1CCN(C)CC1)c1ccccc1NC2=O	-4.88%	
C[C@]12CCC(=O)C=C1CC[C@@H]1[C@@H]2CC[C@@]2(C)[C@H]1CC[C@]2(O)C(=O)CO	-2.53%	
CN(C)C/C=C(/c1ccc(Br)cc1)c1cccnc1		13100 nM (active)
CN(C(=O)CCCOc1ccc2[nH]c(=O)ccc2c1)C1CCCCC1	-25.5%	
NC(N)=N/N=C/c1c(Cl)cccc1Cl	-24.8%	
CCn1nc(C(=O)O)c(=O)c2cc3c(cc21)OCO3	-4.53%	
COC(=O)C1=C(C)NC(C)=C(C(=O)OCCN(C)Cc2ccccc2)C1c1cccc([N+](=O)[O-])c1 (stereo unspecified)		2940 nM (active)
C[N+](C)(C)CCCCCCCCCC[N+](C)(C)C		1040 nM (active)
CCOC(=O)c1cnc2c(cnn2CC)c1NN=C(C)C	10.4%	
CSc1ccc(C(=O)c2[nH]c(=O)[nH]c2C)cc1	-2.15%	

Target: Thioredoxin reductase 1, cytoplasmic (Rattus norvegicus) (UniProt O89049)
Sequence (O89049 whole entry, looked up): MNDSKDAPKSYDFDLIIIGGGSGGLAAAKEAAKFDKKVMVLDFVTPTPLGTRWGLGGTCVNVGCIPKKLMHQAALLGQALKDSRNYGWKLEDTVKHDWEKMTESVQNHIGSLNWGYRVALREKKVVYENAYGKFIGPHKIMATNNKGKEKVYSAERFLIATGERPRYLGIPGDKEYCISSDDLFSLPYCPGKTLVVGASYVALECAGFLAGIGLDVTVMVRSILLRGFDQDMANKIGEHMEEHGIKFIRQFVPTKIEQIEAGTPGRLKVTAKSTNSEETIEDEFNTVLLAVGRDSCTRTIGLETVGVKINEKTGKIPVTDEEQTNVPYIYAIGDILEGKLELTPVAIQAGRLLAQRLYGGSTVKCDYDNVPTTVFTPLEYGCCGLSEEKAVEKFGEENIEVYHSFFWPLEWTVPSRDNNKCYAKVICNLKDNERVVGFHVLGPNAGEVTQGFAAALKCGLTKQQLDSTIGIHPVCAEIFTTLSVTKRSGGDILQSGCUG
Assay: qHTS Assay for Substrates of Mammalian Selenoprotein Thioredoxin Reductase 1 (TrxR1) (AID 488772);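 further: 0% is about no effect; a drop in NADPH fluorescence below the no-compound background marks a TrxR1 substrate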
Conditions: purified TrxR1, NADPH consumption substrate assay; series mostly up to 57.1 µM; activity change, negative = NADPH consumption: at the top concentration
How it was run: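 In this dual-purpose format, potential substrates are identified from the first fluorescence read after selenite addition, not from the 8-minute delta. Rat enzyme is preincubated with NADPH and then with compound at ~22 deg C.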

SMILES	activity change, negative = NADPH consumption
CC(N=C(NC#N)Nc1ccncc1)C(C)(C)C (stereo unspecified)	-0.418%
Cc1ccc(/C(=C\CN2CCCC2)c2ccccn2)cc1	-4.34%
NC(=O)c1cn(Cc2c(F)cccc2F)nn1	3.17%
CCN(CC)CCOCCOC(=O)C1(c2ccccc2)CCCC1	7.61%
COCCCC/C(=N\OCCN)c1ccc(C(F)(F)F)cc1	-6.89%
Cc1nc2ccccn2c(=O)c1CCN1CCC(C(=O)c2ccc(F)cc2)CC1	-9.9%
NC1=NCC2c3ccccc3Cc3ccccc3N12 (stereo unspecified)	-8.75%
CCCN1C[C@H](CSC)C[C@@H]2c3cccc4[nH]cc(c34)C[C@H]21	-12.1%
Cc1cccc(C)c1NC(=O)C(C)N (stereo unspecified)	-7.77%
COc1ccc([C@@H]2Sc3ccccc3N(CCN(C)C)C(=O)[C@@H]2OC(C)=O)cc1	-0.409%
Cc1scc2c1N(C(=O)CN1CCN(C)CC1)c1ccccc1NC2=O	-6.85%
C[C@]12CCC(=O)C=C1CC[C@@H]1[C@@H]2CC[C@@]2(C)[C@H]1CC[C@]2(O)C(=O)CO	-0.0805%
CC(C)(C)c1ccc(C(=O)CCCN2CCC(OC(c3ccccc3)c3ccccc3)CC2)cc1	-9.74%
CN(C)C/C=C(/c1ccc(Br)cc1)c1cccnc1	-7.12%
CN1C(=O)CC[C@H]1c1cccnc1	-5.88%
CN(C(=O)CCCOc1ccc2[nH]c(=O)ccc2c1)C1CCCCC1	3.15%
CC(C)(Oc1ccc(CCNC(=O)c2ccc(Cl)cc2)cc1)C(=O)O	-6.87%
NC(N)=N/N=C/c1c(Cl)cccc1Cl	-5.96%
CC(=O)[C@@]1(O)CC[C@H]2[C@@H]3CCC4=CC(=O)CC[C@]4(C)[C@H]3CC[C@@]21C	-1.77%
C[C@@H](O)[C@H]1C(=O)N2C(C(=O)O)=C(SCCN=CN)C[C@H]12	-4.86%
COc1ccc2c(c1OC)C(=O)O[C@@H]2[C@H]1c2c(cc3c(c2OC)OCO3)CCN1C	-6.49%
CCn1nc(C(=O)O)c(=O)c2cc3c(cc21)OCO3	-11.4%
COC(=O)C1=C(C)NC(C)=C(C(=O)OCCN(C)Cc2ccccc2)C1c1cccc([N+](=O)[O-])c1 (stereo unspecified)	-9.56%
CN(C)[C@@H]1C(=O)C(C(N)=O)=C(O)[C@@]2(O)C(=O)C3=C(O)c4c(O)ccc(Cl)c4[C@@H](O)[C@H]3C[C@@H]12	-14.7%
COC(=O)C1=C(C)NC(C)=C(C(=O)OC(C)(C)CN(C)CCC(c2ccccc2)c2ccccc2)C1c1cccc([N+](=O)[O-])c1 (stereo unspecified)	-14.1%
C[N+](C)(C)CCCCCCCCCC[N+](C)(C)C	-6.27%
CCOC(=O)c1cnc2c(cnn2CC)c1NN=C(C)C	-3.66%
CCN(CC)CCCN(c1ccccc1)C1Cc2ccccc2C1	-9.11%
CNCCCN1c2ccccc2CCc2ccccc21	-8.53%
CSc1ccc(C(=O)c2[nH]c(=O)[nH]c2C)cc1	-11.4%
